What all share (assay): NCI-60 one-dose screen, 48 h (100 = growth as untreated, 0 = no growth, -100 = all killed)
Common to all, as to details: 10 µM unless noted

Experiment [1] concerns K-562 leukemia.
Experiment [2] has as its system MALME-3M melanoma.
Experiment [3] relates to MDA-MB-231 breast.
For experiment [4], the system named is RXF 393 renal.
Experiment [5] concerns SF-268 CNS.
Experiment [6] concerns SF-295 CNS.
The subject of experiment [7] is SF-539 CNS.
The test system of experiment [8] is UACC-257 melanoma.
The subject of experiment [9] is M14 melanoma.
The subject of experiment [10] is HCT-15 colon.
Experiment [11] concerns HT29 colon.
Experiment [12] relates to SNB-75 CNS.
Experiment [13] relates to SNB-19 CNS.
Experiment [14] relates to U251 CNS.
Experiment [15] relates to PC-3 prostate.
Experiment [16] relates to SK-MEL-5 melanoma.
Experiment [17] concerns UACC-62 melanoma.
For experiment [18], the system named is SK-MEL-28 melanoma.
For experiment [19], the system named is SK-MEL-2 melanoma.

The structures appear in SMILES notation. The panel holds about 83,000 compounds, 20% with a hit somewhere; the sample as a whole holds those more often.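 How to read the values: 0–100, growth inhibition (40 = 60% inhibited); 0, no net growth; -100 to 0, cell death (-40 = 40% of starting cells died; -100 = all dead).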 A number with no mark means an inactive call. Calls of active or inactive are those of the source. Rule for the calls: active = growth percent below 10; inactive = the rest.

This passage reports growth results from PubChem BioAssay (NCI).

Consider `CC(C)NC(=O)c1cc(-c2ccc(NC(=O)Nc3ccc(N4CCOCC4)c(C(F)(F)F)c3)cc2)nc2cccnc12`, for which the growth is 24.6% in experiment [1]; 68.3% in [2]; 48.7% in experiment [3]; -9.17% (active) in [4]; 77.5% in [5]; 1.17% (active) in experiment [6]. The growth in experiment [7] was 20.9%; in [8] it was 94.4%; in experiment [9], 73.2%; in [10], 68.1%; in experiment [11], 60.8%; in [12], 82.6%. Besides, the growth in experiment [13] is 62.6%; in [14], 47%; in experiment [15] it was 44.5%; in experiment [16] it was 78.7%; in experiment [17] it was 75.3%; in [18] it was 59.2%. In experiment [19], the growth was 75.5%.

Regarding `COc1ccc(C(=O)/C=C/c2ccc(OCc3ccc(C)cc3)c(OC)c2)cc1OC`, the growth in experiment [1] is 25.4%; in experiment [2], 87.8%; in experiment [3] it was 59%; in experiment [4], 103%; in experiment [5], 72.4%; in experiment [6], 75.2%. Besides, the growth was 72.1% in [7]; 80.3% in experiment [8]; 86.8% in experiment [9]; 34.4% in [10]; 68.8% in experiment [11]; 72% in experiment [12]. The growth is 69.8% in experiment [13]; 49.9% in experiment [14]; 55.9% in experiment [15]; 64.5% in experiment [16]; 54.5% in [17]; 82.3% in [18]. The growth in [19] is 94.3%.

Take `Nc1nc(N)c2c(n1)NC(c1ccc(F)cc1)CC(c1ccc(Nc3nc(NCCO)nc(Nc4ccc(Cl)cc4)n3)cc1)=N2` (configuration not stated): the growth is 0.513% (active) in [1]; -60.4% (active) in experiment [2]; -75.8% (active) in [3]; -77.4% (active) in [4]; 38.7% in experiment [5]; 9.06% (active) in experiment [6]. Moreover, the growth was -78.9% (active) in experiment [7]; 106% in experiment [8]; -66.1% (active) in experiment [9]; -48.3% (active) in experiment [10]; -52.1% (active) in experiment [11]; 44.3% in experiment [12]. Moreover, the growth was 8.01% (active) in experiment [13]; -76.6% (active) in experiment [14]; 22.7% in experiment [15]; -81% (active) in [16]; 49.8% in experiment [17]; -82.9% (active) in experiment [18]. In [19], the growth was 26.3%.

With `N[C@@H](Cc1cn(-c2c3ccccc3nc3ccccc23)nn1)C(=O)O`, the growth in experiment [1] was 88%; in [2] it was 103%; in experiment [3] it was 97.4%; in experiment [4], 114%; in experiment [5], 101%; in experiment [6] it was 105%. Moreover, the growth was 90.8% in experiment [7]; 106% in experiment [8]; 107% in experiment [9]; 85.4% in [10]; 107% in [11]; 96.7% in [12]. For the same compound, the growth in experiment [13] is 93.2%; in [14] it was 103%; in [15], 99.2%; in experiment [16], 101%; in experiment [17], 93.5%; in [18] it was 100%. Also, the growth in experiment [19] was 130%.

`COC(=O)C(C)NS(=O)(=O)/N=C1\NC(=O)NC1=C(Cl)Cl` (configuration not stated): the growth was 104% in experiment [1]; 99% in experiment [2]; 106% in experiment [3]; 124% in [4]; 98.2% in experiment [5]; 103% in experiment [6]. In addition, the growth was 95.7% in [7]; 99.7% in [8]; 94.7% in experiment [9]; 102% in experiment [10]; 115% in experiment [11]; 98.8% in [12]. Besides, the growth is 100% in experiment [13]; 106% in [14]; 92.9% in experiment [15]; 99.1% in experiment [16]; 91.9% in experiment [17]; 99.4% in experiment [18]. Also, in [19], the growth was 110%.

Consider `Cc1[nH]nc2ncc(C#Cc3cncc(C(=O)Nc4ccc(CN5CCN(C)CC5)c(C(F)(F)F)c4)c3)cc12`, for which the growth is 7.53% (active) in experiment [1]; -28.5% (active) in [2]; -39.2% (active) in experiment [3]; -12.8% (active) in experiment [4]; 21.2% in [5]; 34.2% in experiment [6]. The growth in experiment [7] is -3.8% (active); in experiment [8], 14.7%; in experiment [9], -17.1% (active); in experiment [10], 12.5%; in experiment [11] it was 9.72% (active); in [12], -6.21% (active). The growth in [13] is 50.5%; in [14], 40.5%; in experiment [15], 48.8%; in [16] it was 40.2%; in [17], -15.8% (active); in experiment [18], -11.4% (active). Moreover, in [19], the growth is -44.6% (active).

As for `COc1ccc(C(=O)/C=C/c2ccc(OCc3ccc(Cl)cc3)c(OC)c2)cc1OC`, the growth in experiment [1] is 23.9%; in experiment [2], 82.3%; in experiment [3] it was 57.7%; in [4] it was 96.2%; in experiment [5] it was 78.7%; in experiment [6] it was 68.3%. Moreover, the growth in [7] is 71.8%; in experiment [8], 83.5%; in experiment [9], 78.1%; in experiment [10] it was 34.2%; in experiment [11] it was 63.7%; in experiment [12] it was 74.8%. The growth in experiment [13] is 72.3%; in [14], 58.1%; in [15] it was 59.4%; in [16], 55.2%; in experiment [17], 52.6%; in [18], 83.3%. For the same compound, in experiment [19], the growth is 83.3%.

On to `Cn1cc(-c2cc(N)n3nc(-c4cn(C)c5ccc(F)cc45)cc3n2)c2cc(F)ccc21`, for which the growth in experiment [1] is -26.2% (active); in [2], 90.8%; in [3] it was 3.73% (active); in [4], 26.2%; in experiment [5], 19.6%; in [6], 80.1%. Further, the growth in experiment [7] was -58.5% (active); in experiment [8] it was 101%; in experiment [9], 20.3%; in experiment [10], 4.58% (active); in experiment [11] it was -72.8% (active); in [12], 109%. Moreover, the growth in experiment [13] was 50.1%; in experiment [14], -62.4% (active); in experiment [15] it was 63.4%; in experiment [16], 104%; in [17] it was 62.5%; in experiment [18], 92.4%. Besides, in [19], the growth was 110%.
